Assay results taken from PubChem BioAssay AID624331 (National Center for Advancing Translational Sciences (NCATS), 2012).
Inconclusive results are not listed. Where a call stands in place of a potency, no number is given. Activity calls are given as the source filed them. The call rests on the fitted dose curve; in most records, active means well fitted activation curve with a large enough effect; inconclusive means small, poorly fitted or top-dose-only effect; inactive means no such curve, though single readings can be large or run the other way.

Experiment: qHTS assay for re-activators of p53 using a Luc reporter: Hit Validation with no p53 Expressed
Conditions: p53-null cells, luciferase reporter counter-screen; series mostly up to 46.1 µM
Summary of the method: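 Counter-screen of primary hits in a cell line not transfected with p53, in Opti-MEM with 10% FBS; compounds at several concentrations (10 mM stock, 1:5; top 46.1 µM in well), 24 h at 37 deg C, 5% CO2. Luminescence read after 10 min with Amplite reagent.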

Row | Compound | Potency
1 | CCOC(=S)SCC(=O)Nc1nc(-c2ccc(Br)cc2)cs1 | inactive
2 | CCN(CC)C(=O)CSC(=Nc1ccccc1F)NC#N | inactive
3 | COc1ccccc1OCCn1nnc2ccccc21 | inactive
4 | Cc1cc(Br)c(S(=O)(=O)NCCN2CCOCC2)cc1C | inactive
5 | Cc1ccc(NC(=O)Nc2ccccc2)c(Br)c1 | inactive
6 | Cc1cccc(C)c1Nc1c(-c2ccccn2)nc2ccccn12 | inactive
7 | CC(C)(C)c1ccc(NC(=O)COC(=O)c2ccc(NS(=O)(=O)c3ccc(F)c(F)c3)cc2)cc1 | inactive
8 | O=C(COC(=O)C12CC3CC(CC(O)(C3)C1)C2)Nc1ccc(Br)cc1F | inactive
9 | O=C(Nc1ccc2ccccc2c1)c1ccc(Cl)cc1Cl | inactive
10 | COc1cccc(NC(=O)CSC2=C(C#N)C(c3ccco3)C3=C(CCCC3=O)N2)c1 (centres undefined) | inactive
11 | COC(=O)c1c(C)[nH]c(C(=O)/C=C/c2ccccc2)c1C | inactive
12 | COC(=O)c1ccc(CSc2nnc(-c3c[nH]c4ccccc34)n2-c2ccccc2)cc1 | inactive
13 | CNC(=S)N/N=C(\C)c1ccc(N2CCOCC2)cc1 | inactive
14 | Cc1ccc(C(=O)N/N=C2\CCc3ccccc32)c(C)c1 | inactive
15 | Cc1cccc(-n2nc([N+](=O)[O-])c(=NC3CCN(Cc4ccccc4)CC3)n2O)c1 | inactive
16 | O=C(Cn1cc2c(n1)CCCCC2)NC1CCCCCC1 | inactive
17 | CCCCCCC1CC(/C(C)=N\NC(N)=O)OC1=O (centres undefined) | inactive
18 | Cc1ccc2nc(-c3ccc(NC(=O)CCN4C(=O)c5ccccc5C4=O)cc3)sc2c1 | inactive
19 | O=C(Nc1cccc(N=Cc2cc(Cl)cc(Br)c2O)c1)c1ccco1 | inactive
